Screen size: about 5,500 compounds; about 2,000 (36%) were called active. About 18% were inconclusive and are not listed. No stated cut-off is given here; in the data, active means normalized growth mostly below about 0.91 (no sharp cut-off); inconclusive means no clear call, values can overlap the other calls; inactive means mostly above about 0.92. Some of the results follow.
Assay: chemical genetic growth profiling, strain panel (AID 1159580);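 further: tested at 20 µM; growth read once vehicle control cultures reached saturation at 30 °C; 1 = growth at the plate median or of vehicle wells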
Details: growth OD

Measured: normalized growth

O=C(O)COc1cc(Cl)c(Cl)cc1Cl
inactive: S. cerevisiae deletion strains, locus YJR075W, strain HOC1, stronger effect = lower value 1.01 | S. cerevisiae deletion strains, locus YKL009W, strain mrt4, stronger effect = lower value 1.05 | S. cerevisiae deletion strains, locus YKL068W, stronger effect = lower value 1.01 | S. cerevisiae deletion strains, locus YKL085W, strain MDH1 (second series), stronger effect = lower value 1.01 | S. cerevisiae deletion strains, locus YKL085W, strain MDH1, stronger effect = lower value 1.01 | S. cerevisiae deletion strains, locus YKL160W, strain elf1, stronger effect = lower value 1 | S. cerevisiae deletion strains, locus YKL190W, strain CNB1, stronger effect = lower value 0.995 | S. cerevisiae deletion strains, locus YKR001C, strain vps1, stronger effect = lower value 1.04 | S. cerevisiae deletion strains, locus YKR026C, strain gcn3, stronger effect = lower value 1 | S. cerevisiae deletion strains, locus YKR091W, strain srl3, stronger effect = lower value 1 | S. cerevisiae deletion strains, locus YLL001W, strain dnm1, stronger effect = lower value 1.01 | S. cerevisiae deletion strains, locus YLL026W, stronger effect = lower value 0.998 | S. cerevisiae deletion strains, locus YLL041C, strain sdh2, stronger effect = lower value 1 | S. cerevisiae deletion strains, locus YLR027C, strain aat2, stronger effect = lower value 1 | S. cerevisiae deletion strains, locus YLR039C, strain RIC1, stronger effect = lower value 1.06 | S. cerevisiae deletion strains, locus YLR058C, strain SHM2, stronger effect = lower value 1.01 | S. cerevisiae deletion strains, locus YLR102C, strain apc9, stronger effect = lower value 1.02 | S. cerevisiae deletion strains, locus YLR113W, strain HOG1, stronger effect = lower value 0.963 | S. cerevisiae deletion strains, locus YLR221C, strain rsa3, stronger effect = lower value 1 | S. cerevisiae deletion strains, locus YLR258W, strain gsy2, stronger effect = lower value 1.01 | S. cerevisiae deletion strains, locus YLR262C, strain YPT6 (second series), stronger effect = lower value 1.01 | S. cerevisiae deletion strains, locus YLR262C, strain YPT6, stronger effect = lower value 1.07 | S. cerevisiae deletion strains, locus YLR268W, strain sec22, stronger effect = lower value 1.02 | S. cerevisiae deletion strains, locus YLR320W, strain mms22, stronger effect = lower value 0.994 | S. cerevisiae deletion strains, locus YLR330W, strain CHS5, stronger effect = lower value 1.01 | S. cerevisiae deletion strains, locus YLR342W, strain FKS1 (second series), stronger effect = lower value 1.02 | S. cerevisiae deletion strains, locus YLR342W, strain FKS1, stronger effect = lower value 0.999 | S. cerevisiae deletion strains, locus YLR357W, strain rsc2, stronger effect = lower value 0.964 | S. cerevisiae deletion strains, locus YLR370C, strain arc18, stronger effect = lower value 1 | S. cerevisiae deletion strains, locus YLR371W, strain rom2, stronger effect = lower value 1.02 | S. cerevisiae deletion strains, locus YLR384C, strain iki3, stronger effect = lower value 1 | S. cerevisiae deletion strains, locus YLR418C, strain cdc73, stronger effect = lower value 1.04 | S. cerevisiae deletion strains, locus YML016C, strain PPZ1, stronger effect = lower value 1.01 | S. cerevisiae deletion strains, locus YML032C, strain rad52, stronger effect = lower value 1.02 | S. cerevisiae deletion strains, locus YML120C, strain ndi1, stronger effect = lower value 0.999 | S. cerevisiae deletion strains, locus YML124C, strain tub3, stronger effect = lower value 1.02 | S. cerevisiae deletion strains, locus YMR058W, strain fet3, stronger effect = lower value 1 | S. cerevisiae deletion strains, locus YMR078C, strain ctf18, stronger effect = lower value 1.03 | S. cerevisiae deletion strains, locus YMR125W, strain sto1, stronger effect = lower value 0.994 | S. cerevisiae deletion strains, locus YMR129W, stronger effect = lower value 1.01 | S. cerevisiae deletion strains, locus YMR205C, strain PFK2, stronger effect = lower value 0.992 | S. cerevisiae deletion strains, locus YMR223W, strain ubp8, stronger effect = lower value 1.02 | S. cerevisiae deletion strains, locus YMR231W, strain pep5, stronger effect = lower value 1.01 | S. cerevisiae deletion strains, locus YMR263W, strain SAP30, stronger effect = lower value 1.01 | S. cerevisiae deletion strains, locus YMR307W, strain GAS1, stronger effect = lower value 1.02 | S. cerevisiae deletion strains, locus YNL067W, strain RPL9B, stronger effect = lower value 1.01 | S. cerevisiae deletion strains, locus YNL071W, strain lat1, stronger effect = lower value 0.994 | S. cerevisiae deletion strains, locus YNL128W, strain TEP1, stronger effect = lower value 1.02 | S. cerevisiae deletion strains, locus YNL153C, strain GIM3, stronger effect = lower value 1 | S. cerevisiae deletion strains, locus YNL183C, strain NPR1, stronger effect = lower value 0.953 | S. cerevisiae deletion strains, locus YNL209W, strain ssb2, stronger effect = lower value 1 | S. cerevisiae deletion strains, locus YNL233W, strain BNI4, stronger effect = lower value 1.01 | S. cerevisiae deletion strains, locus YNL248C, strain rpa49, stronger effect = lower value 0.992 | S. cerevisiae deletion strains, locus YNL250W, strain rad50, stronger effect = lower value 1.03 | S. cerevisiae deletion strains, locus YNL271C, strain bni1, stronger effect = lower value 1.02 | S. cerevisiae deletion strains, locus YNL298W, strain CLA4, stronger effect = lower value 1.03 | S. cerevisiae deletion strains, locus YNL307C, strain MCK1, stronger effect = lower value 1.03 | S. cerevisiae deletion strains, locus YNL322C, strain KRE1 (second series), stronger effect = lower value 0.992 | S. cerevisiae deletion strains, locus YNL322C, strain KRE1, stronger effect = lower value 1.01 | S. cerevisiae deletion strains, locus YNR049C, strain mso1, stronger effect = lower value 0.988 | S. cerevisiae deletion strains, locus YNR052C, strain pop2, stronger effect = lower value 1.01 | S. cerevisiae deletion strains, locus YOL006C, strain TOP1, stronger effect = lower value 1.06 | S. cerevisiae deletion strains, locus YOL012C, strain htz1 1.75 | S. cerevisiae deletion strains, locus YOL147C, strain pex11, stronger effect = lower value 1.02 | S. cerevisiae deletion strains, locus YOR001W, strain rrp6, stronger effect = lower value 1 | S. cerevisiae deletion strains, locus YOR061W, strain CKA2, stronger effect = lower value 1.01 | S. cerevisiae deletion strains, locus YOR069W, strain VPS5, stronger effect = lower value 1.01 | S. cerevisiae deletion strains, locus YOR070C, strain gyp1, stronger effect = lower value 0.991 | S. cerevisiae deletion strains, locus YOR080W, strain dia2, stronger effect = lower value 0.988 | S. cerevisiae deletion strains, locus YOR083W, strain WHI5, stronger effect = lower value 1.01 | S. cerevisiae deletion strains, locus YOR106W, strain vam3, stronger effect = lower value 1.02 | S. cerevisiae deletion strains, locus YOR136W, strain idh2, stronger effect = lower value 1.02 | S. cerevisiae deletion strains, locus YOR144C, strain elg1, stronger effect = lower value 1.03 | S. cerevisiae deletion strains, locus YOR184W, strain ser1, stronger effect = lower value 1.03 | S. cerevisiae deletion strains, locus YOR231W, strain MKK1, stronger effect = lower value 1.01 | S. cerevisiae deletion strains, locus YOR265W, strain rbl2, stronger effect = lower value 0.998 | S. cerevisiae deletion strains, locus YOR270C, strain vph1, stronger effect = lower value 1.02 | S. cerevisiae deletion strains, locus YOR290C, strain snf2, stronger effect = lower value 1.02 | S. cerevisiae deletion strains, locus YOR316C, strain cot1, stronger effect = lower value 1.01 | S. cerevisiae deletion strains, locus YPL051W, strain arl3, stronger effect = lower value 0.999 | S. cerevisiae deletion strains, locus YPL055C, strain LGE1, stronger effect = lower value 1.03 | S. cerevisiae deletion strains, locus YPL078C, strain atp4, stronger effect = lower value 1 | S. cerevisiae deletion strains, locus YPL106C, strain sse1, stronger effect = lower value 0.973 | S. cerevisiae deletion strains, locus YPL240C, strain hsp82, stronger effect = lower value 1 | S. cerevisiae deletion strains, locus YPL241C, strain CIN2, stronger effect = lower value 1.01 | S. cerevisiae deletion strains, locus YPL256C, strain CLN2, stronger effect = lower value 1.04 | S. cerevisiae deletion strains, locus YPR119W, strain clb2, stronger effect = lower value 1.02 | S. cerevisiae deletion strains, locus YPR141C, strain kar3, stronger effect = lower value 1.03 | S. cerevisiae deletion strains, locus YPR163C, strain tif3, stronger effect = lower value 1.02 | S. cerevisiae deletion strains, locus YPR167C, strain met16, stronger effect = lower value 1.02 | S. cerevisiae deletion strains, strain wtn01, stronger effect = lower value 1.02 | S. cerevisiae strains, strain wild type, stronger effect = lower value 1.01

— PubChem BioAssay AID1159580 (chemical genetic matrix, 2015)
